In PubChem BioAssay (EPA / NIEHS):
Active and inactive are the calls of the source. Rule for the calls: active = hit-call score of the fitted dose curve at least 0.9, where 1 is the maximum; inactive = score below 0.9.

Assay: Tanguay_ZF_120hpf_MORT: Oregon State University Tanguay Lab 120 Hour Post-fertilization zebrafish Assay for Mortality (AID 2284399)
Experimental: Tanguay_ZF_120hpf is a whole embryo, multiplexed endpoint assay using zebrafish larvae exposed for 120 hours post fertilization on a 96-well plate.Tanguay_ZF_120hpf_MORT is one of one assay component(s) measured or calculated from the Tanguay_ZF_120hpf assay. It is designed to make measurements of zebrafish development as detected with brightfield microscopy of developing zebrafish embryos.Data from the assay component Tanguay_ZF_120hpf_MORT was analyzed into 1 assay endpoints. This assay endpoint, Tanguay_ZF_120hpf_MORT, was analyzed in the positive analysis fitting direction relative to DMSO as the negative control and baseline of activity. Using a type of viability reporter, gain-of-signal activity can be used to understand changes in developmentals as they relate to the whole embryo. To generalize the intended target to other relatable targets, this assay endpoint is annotated to the zebrafish development intended target family, where the subfamily is embryonic mortality.
Zebrafish husbandry: Tropical 5D wild-type adult zebrafish were housed in at an approximate density of 1000 per 100 gallon tank at the Sinnhuber Aquatic Research Laboratory, Oregon State University, Corvallis, OR. Each tank was kept at standard laboratory conditions of 28C on a 14-h light/10-h dark photoperiod in fish water consisting of reverse osmosis water supplemented with a commercially available salt (Instant Ocean). Spawning funnels were placed into the tanks the night prior, and embryos were collected and staged. To increase bioavailability, the chorion was enzymatically removed using pronase (63.6mg/ml, >/= 3.5U/mg, Sigma-Aldrich: P5147) at 4 hours post fertilization (hpf) using a custom automated dechorionator.Chemical exposures: Six hpf dechorionated embryos were placed 1 embryo per well in a 96-well plate prefilled with 90 ul of EM using automated embryo placement systems (AEPS). Ten microliters of each row of dilution plate 2 was added to 2 exposure plates. The final DMSO concentration used was 0.64% (vol/vol). Thirty-two embryos were also exposed to 5uM trimethyltin chloride (positive control). Plates were sealed to prevent evaporation and foil covered to reduce light exposure and kept in a 28C incubator. Embryos were statically exposed until 120 hpf. At 24 hpf, embryos were assessed for photomotor response using a custom photomotor response analysis tool (PRAT) and for developmental toxicity endpoints (MO24: mortality at 24 hpf, DP: developmental progression, SM: spontaneous movement, and NC: notochord distortion). At 120 hpf, locomotor activity was measured using Viewpoint Zebralab and assessed for 13 endpoints. Zebrafish acquisition and analysis program (ZAAP), a custom program designed to inventory, acquire, and manage zebrafish data, was used to collect developmental endpoints as either present or absent (i.e., binary responses were recorded). If mortality occurred for an embryo (at either 24 or 120 hpf), the non-mortality endpoints were not measured.

Compound | outcome | AC50
FC(F)(F)COC(OCC(F)(F)F)OCC(F)(F)F | inactive | –
C[Si](C)(C)C(F)(F)C(F)(F)C(F)(F)F | inactive | –
O=C(Cl)C(F)(F)C(F)(F)C(F)(F)C(=O)Cl | – | 57.6 µM (active)
OCCC(F)(F)C(F)(F)C(F)(F)C(F)(F)F | inactive | –
FC(F)(F)C(F)(F)C(F)(F)C(F)(F)C(F)(F)C(F)(F)I | inactive | –
NCC(F)(F)C(F)(F)C(F)(F)C(F)(F)F | inactive | –
O=S(=O)(O)CCC(F)(F)C(F)(F)C(F)(F)C(F)(F)C(F)(F)C(F)(F)F | inactive | –
FC(F)C(F)(F)COCC1CO1 (stereo not given) | inactive | –
OC(O)(C(F)C(O)(O)C(F)(F)F)C(F)(F)F | inactive | –
FC(F)=C(F)C(F)(F)C(F)(F)C(F)(F)C(F)(F)C(F)(F)C(F)(F)F | inactive | –
